Among the data in PubChem BioAssay are composite z-score and z-score values, retold here.

For assay [1], the system named is Plasmodium falciparum Sir2 (PF13_0152, Sir2A). The experiment in a line: Plasmodium falciparum Sir2A binding compounds – biochemical, small-molecule microarray, 635 nm fluorescence, primary screen (AID 1098).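 Also: score merges spot fluorescence intensity with its signal-to-noise ratio.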 The conditions noted are these: fluorescence 635 nm, higher = more signal.
Assay [2] in a line: probe aDKK1 binding to arrayed compounds – biochemical, biotinylated probe, 635/667 nm fluorescence, primary screen (AID 1099).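 Also: score merges 667nm spot fluorescence with signal to noise across triplicate slides.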 The conditions noted are these: small-molecule microarray, higher = more signal.
A short description of assay [3]: probe aCHRDL2 binding to arrayed compounds – biochemical, biotinylated probe, 635/667 nm fluorescence, primary screen (AID 1100). The following applies: small-molecule microarray, higher = more signal.
A short description of assay [4]: change in splice reporter luminescence, either direction, cell-based, HEK293, spliceosome inhibition project, primary screen (AID 1101).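 Also: HEK293 cells carrying a splicing-competent luciferase reporter gene; test concentration not given here.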 The following applies: HEK293 splicing luciferase reporter, 24 h, higher = more signal, called active from +8 up or from −8 down.
In assay [5] the target is Fibroblast growth factor 10 (Homo sapiens) (UniProt O15520). The experiment in a line: compounds binding fibroblast growth factor 10 – biochemical, small-molecule microarray, 635 nm fluorescence, primary screen (AID 1102). The following applies: FGF10 binding, fluorescence 635 nm, higher = more signal.
For assay [6], the system named is glycogen synthase kinase-3 (GSK3A per assay name; protocol says GSK3B). Nature of the assay: compounds binding glycogen synthase kinase-3 – biochemical, small-molecule microarray, 635 nm fluorescence, GSK3A, primary screen (AID 1103). Also: the record names both GSK3A and GSK3B. The conditions noted are these: fluorescence 635 nm, higher = more signal.
The target of assay [7] is Epidermal growth factor receptor (Homo sapiens) (UniProt P00533). The experiment in a line: compounds binding epidermal growth factor receptor – biochemical, small-molecule microarray, 635 nm fluorescence, primary screen (AID 1104).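 Also: score merges 667 nm emission intensity with spot signal to noise over triplicate slides.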 The conditions noted are these: EGFR binding, higher = more signal.
For assay [8], the target named is Follistatin-related protein 3 (Homo sapiens) (UniProt O95633). The experiment in a line: compounds binding follistatin-related protein 3 – biochemical, small-molecule microarray, 635 nm fluorescence, primary screen (AID 1105).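 Also: score merges emission near 667 nm and signal to noise per printed spot across three slides.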 The conditions noted are these: FSTL3 binding, higher = more signal.
Assay [9] has as its target Dickkopf-related protein 1 (Homo sapiens) (UniProt O94907). The experiment in a line: small molecules binding DKK1 protein – biochemical, small-molecule microarray, 635 nm fluorescence scan, primary screen (AID 1106).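 Also: score merges emission near 667 nm with signal to noise over three replicate slides.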 The following applies: higher = more signal.
For assay [10], the system named is Inhibin beta A chain (activin A). The experiment in a line: small molecules binding activin A – biochemical, small-molecule microarray, 635 nm fluorescence scan, primary screen (AID 1107).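 Also: mouse activin A protein probed at 4.33 µg/mL on printed slides; score merges bound-protein fluorescence near 667 nm with spot signal-to-noise.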 The conditions noted are these: INHBA, higher = more signal.
The test system of assay [11] is Human papillomavirus type 1a protein E7 (residues 44-93). The experiment in a line: small molecules binding HPV E7 44-93 – biochemical, small-molecule microarray, residues 44-93, 635 nm fluorescence, primary screen (AID 1108).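 Also: E7 fragment applied at 1 µg/mL in TBST for 1 h at 4 C; score combines spot fluorescence with its signal to noise ratio.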 The following applies: fluorescence 635 nm, higher = more signal.
A short description of assay [12]: hepatitis C replication reporter changes, two-sided – Huh7 cells, luciferase reporter, HCV replication inhibitor project, primary screen (AID 1109).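 Also: huh7 hepatoma cells harbouring a luciferase neomycin HCV replicon reporter; luciferase luminescence as measure of HCV replicon replication; test concentration not given here.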 The following applies: Huh7 HCV replicon luciferase reporter, 48 h; higher = more signal. Background: In a reporter assay the amount or activity of a reporter protein is the signal.
Assay [13] addresses Left-right determination factor 2 (Homo sapiens) (UniProt O00292). Nature of the assay: small molecules binding LEFTY2 protein – biochemical, small-molecule microarray, 635 nm fluorescence scan, primary screen (AID 1110). The following applies: higher = more signal.
Assay [14] has as its target Calmodulin-1 (Homo sapiens) (UniProt P0DP23). The experiment in a line: small molecules binding calmodulin-1 with EGTA – biochemical, small-molecule microarray, Cy5-labelled CALM1, profiling panel (AID 1111).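 Also: labelled calmodulin applied in Tris saline Tween buffer holding calcium plus EGTA and DTT.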 The conditions noted are these: Cy5-CALM1 binding fluorescence, higher = more signal.
The target is the same in assay [15]. Nature of the assay: small molecules binding Ca-loaded calmodulin-1 – biochemical, small-molecule microarray, Cy5-labelled CALM1, plus calcium, artefact control for SMM control-protein annotation, profiling panel (AID 1112).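 Also: score merges spot fluorescence with signal to noise from triplicate slides.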 The conditions noted are these: Cy5-CALM1 binding fluorescence, higher = more signal.
The nature of assay [16]: probe aWnt5a binding to arrayed compounds – biochemical, biotinylated probe, 635/667 nm fluorescence, primary screen (AID 1113).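 Also: score merges 667 nm fluorescence intensity with signal-to-noise per printed feature.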 The conditions noted are these: small-molecule microarray, higher = more signal.
Assay [17] is described as follows: probe aShh binding to arrayed compounds – biochemical, biotinylated probe, 635/667 nm fluorescence, primary screen (AID 1114).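 Also: probe is biotin-labelled aShh protein from a stem cell growth factor screen; measures binding of labelled protein to compounds printed on the slide; score merges feature fluorescence at 667 nm with signal-to-noise.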 The following applies: small-molecule microarray, higher = more signal.
Assay [18] can be described thus: probe aNog binding to arrayed compounds – biochemical, biotinylated probe, 635/667 nm fluorescence, primary screen (AID 1115).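 Also: probe is biotinylated aNog protein used at 0.15 µg/mL for 1 h at 4 C; z-score combines 667 nm fluorescence of each spot with its signal to noise.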 The conditions noted are these: small-molecule microarray, higher = more signal.
Assay [19] has as its target Torsin-1A-interacting protein 1 (Homo sapiens) (UniProt Q5JTV8). Nature of the assay: compound microarray binding of lysate hLAP1 – cell lysate, small-molecule microarray, COS7 lysate, 635/667 nm fluorescence, primary screen (AID 1116). The conditions noted are these: 635 nm fluorescence, higher = more signal.
Assay [20] concerns the target Alpha-bungarotoxin (Bungarus multicinctus) (UniProt P60615). The experiment in a line: compounds binding labelled alpha-BTX control protein – biochemical, small-molecule microarray, Alexa647 label, 635/667 nm fluorescence, artefact control for SMM control protein annotation, profiling panel (AID 1117). The conditions noted are these: alpha-BTX-A647 binding fluorescence, higher = more signal.

Active and inactive are the calls of the source.

Chain of Alpha-bungarotoxin (Bungarus multicinctus) (P60615 whole entry, looked up): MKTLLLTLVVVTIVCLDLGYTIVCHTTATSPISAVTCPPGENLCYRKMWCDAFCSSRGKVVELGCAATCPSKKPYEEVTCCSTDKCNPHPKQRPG
Chain of Left-right determination factor 2 (Homo sapiens) (O00292 whole entry, looked up): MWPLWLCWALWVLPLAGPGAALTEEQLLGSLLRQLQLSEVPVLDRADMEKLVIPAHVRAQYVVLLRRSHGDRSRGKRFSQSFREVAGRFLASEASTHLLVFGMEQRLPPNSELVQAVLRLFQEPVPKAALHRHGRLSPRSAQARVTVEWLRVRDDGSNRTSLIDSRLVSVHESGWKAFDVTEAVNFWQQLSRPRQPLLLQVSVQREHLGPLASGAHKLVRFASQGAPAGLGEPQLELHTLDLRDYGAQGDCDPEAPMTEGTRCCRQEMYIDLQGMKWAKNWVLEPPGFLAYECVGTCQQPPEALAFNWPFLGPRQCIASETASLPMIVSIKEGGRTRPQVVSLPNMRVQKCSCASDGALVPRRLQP
Chain of Torsin-1A-interacting protein 1 (Homo sapiens) (Q5JTV8 whole entry, looked up): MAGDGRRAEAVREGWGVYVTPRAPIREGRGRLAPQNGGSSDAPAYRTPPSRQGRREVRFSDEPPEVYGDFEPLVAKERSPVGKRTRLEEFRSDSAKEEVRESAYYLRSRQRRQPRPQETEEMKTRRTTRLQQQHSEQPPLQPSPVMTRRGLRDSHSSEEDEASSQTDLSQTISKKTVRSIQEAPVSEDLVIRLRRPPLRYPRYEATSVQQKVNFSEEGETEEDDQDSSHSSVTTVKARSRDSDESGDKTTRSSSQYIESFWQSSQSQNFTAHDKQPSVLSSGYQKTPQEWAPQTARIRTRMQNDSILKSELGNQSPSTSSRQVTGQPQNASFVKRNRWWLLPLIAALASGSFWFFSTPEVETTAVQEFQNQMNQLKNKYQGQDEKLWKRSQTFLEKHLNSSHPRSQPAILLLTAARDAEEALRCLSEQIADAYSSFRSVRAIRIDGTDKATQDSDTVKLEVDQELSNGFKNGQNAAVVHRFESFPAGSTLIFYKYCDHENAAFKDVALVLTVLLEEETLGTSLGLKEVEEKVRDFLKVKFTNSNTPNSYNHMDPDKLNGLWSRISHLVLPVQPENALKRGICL
Chain of Follistatin-related protein 3 (Homo sapiens) (O95633 whole entry, looked up): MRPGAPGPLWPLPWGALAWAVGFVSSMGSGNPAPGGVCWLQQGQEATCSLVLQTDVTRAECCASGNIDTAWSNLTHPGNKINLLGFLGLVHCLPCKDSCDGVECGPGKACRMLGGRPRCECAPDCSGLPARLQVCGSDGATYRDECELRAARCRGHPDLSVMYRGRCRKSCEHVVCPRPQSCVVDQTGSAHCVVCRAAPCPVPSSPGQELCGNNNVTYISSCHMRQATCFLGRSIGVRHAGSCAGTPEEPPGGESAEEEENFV
Chain of Dickkopf-related protein 1 (Homo sapiens) (O94907 whole entry, looked up): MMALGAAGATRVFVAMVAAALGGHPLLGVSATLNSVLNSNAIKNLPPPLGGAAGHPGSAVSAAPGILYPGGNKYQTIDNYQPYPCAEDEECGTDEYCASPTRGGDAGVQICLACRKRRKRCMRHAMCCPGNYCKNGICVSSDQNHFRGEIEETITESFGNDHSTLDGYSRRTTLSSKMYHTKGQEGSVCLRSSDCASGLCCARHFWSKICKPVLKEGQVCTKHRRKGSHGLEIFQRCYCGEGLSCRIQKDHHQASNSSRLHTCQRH
Chain of Fibroblast growth factor 10 (Homo sapiens) (O15520 whole entry, looked up): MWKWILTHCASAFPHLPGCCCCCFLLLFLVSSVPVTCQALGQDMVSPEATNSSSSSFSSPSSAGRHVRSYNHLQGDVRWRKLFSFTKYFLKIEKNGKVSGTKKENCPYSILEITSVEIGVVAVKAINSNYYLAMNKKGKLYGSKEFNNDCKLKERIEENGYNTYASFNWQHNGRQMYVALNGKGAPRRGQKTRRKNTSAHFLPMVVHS
Chain of Epidermal growth factor receptor (Homo sapiens) (P00533 whole entry, looked up): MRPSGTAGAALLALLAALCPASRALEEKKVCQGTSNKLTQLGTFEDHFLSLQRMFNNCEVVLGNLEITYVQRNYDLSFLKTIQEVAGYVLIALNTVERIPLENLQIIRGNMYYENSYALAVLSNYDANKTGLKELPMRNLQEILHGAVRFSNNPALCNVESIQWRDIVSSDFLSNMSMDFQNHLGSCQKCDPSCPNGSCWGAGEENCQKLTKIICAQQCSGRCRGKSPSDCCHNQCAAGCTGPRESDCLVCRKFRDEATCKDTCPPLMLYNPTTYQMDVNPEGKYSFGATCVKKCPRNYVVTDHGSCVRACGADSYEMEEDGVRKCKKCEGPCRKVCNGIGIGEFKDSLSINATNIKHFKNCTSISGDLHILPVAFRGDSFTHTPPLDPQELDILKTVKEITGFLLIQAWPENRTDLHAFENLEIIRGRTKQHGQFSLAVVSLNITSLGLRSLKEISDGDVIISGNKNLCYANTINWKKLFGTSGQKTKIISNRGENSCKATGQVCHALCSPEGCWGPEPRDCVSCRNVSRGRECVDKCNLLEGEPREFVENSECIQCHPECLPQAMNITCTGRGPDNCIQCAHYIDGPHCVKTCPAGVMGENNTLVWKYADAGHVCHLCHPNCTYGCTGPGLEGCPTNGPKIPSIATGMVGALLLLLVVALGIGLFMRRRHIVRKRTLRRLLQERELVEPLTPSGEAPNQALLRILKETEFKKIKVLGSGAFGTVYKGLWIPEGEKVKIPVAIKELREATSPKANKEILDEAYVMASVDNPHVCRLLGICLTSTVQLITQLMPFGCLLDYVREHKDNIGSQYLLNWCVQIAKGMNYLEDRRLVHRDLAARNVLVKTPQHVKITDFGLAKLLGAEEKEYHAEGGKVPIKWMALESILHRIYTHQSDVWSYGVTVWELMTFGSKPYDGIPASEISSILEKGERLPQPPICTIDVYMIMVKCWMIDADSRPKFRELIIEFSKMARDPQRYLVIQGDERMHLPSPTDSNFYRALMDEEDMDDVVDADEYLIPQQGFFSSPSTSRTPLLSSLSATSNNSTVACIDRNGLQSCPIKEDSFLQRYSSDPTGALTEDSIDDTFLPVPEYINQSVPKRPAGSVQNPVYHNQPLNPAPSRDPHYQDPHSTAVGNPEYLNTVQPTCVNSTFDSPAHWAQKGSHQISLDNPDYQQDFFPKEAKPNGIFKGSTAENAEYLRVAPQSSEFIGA

Take `C=CC[C@@]1(C(=O)NCCCOC)N=C(c2ccc(OCCCO)cc2)O[C@@H]1c1ccccc1CN=[N+]=[N-]`: the composite z-score in [1] was found to be 1.5; in assay [2], 0.739; in assay [3] it was 0.772; in [5] it was 1.38; in assay [6] it was 1.31; in [7] it was 0.0652. For the same molecule, the composite z-score in assay [8] was 1.2; in [9], -0.0117; in assay [10] it was 1.14; in assay [11], 1.42; in assay [13], 0.266; in [14], 1.66. Moreover, the composite z-score in assay [15] is 0.414; in [16], 0.0391; in assay [17], -0.13; in assay [18], 0.396; in [19], 0.957; in assay [20] it was 1.19. Besides, the z-score in assay [4] was -0.226 (inactive); in assay [12], -2.12.
`CC(C)c1ccc(NN2C(C(O)c3ccccc3)C=CC3C(=O)N(c4ccccc4)C(=O)C32)cc1` (stereo not given): the composite z-score in assay [1] is 1.26; in assay [2], 1.25; in assay [3], 0.98; in assay [5], 0.715; in [6] it was 0.522; in assay [7], -0.144. The composite z-score in assay [8] was 0.634; in assay [9], -0.624; in assay [10], 0.546; in assay [11] it was 1.33; in assay [13], -0.636; in assay [14], 0.793. Moreover, the composite z-score in assay [15] was determined as 0.7; in [16] it was 0.235; in [17], 0.171; in assay [18] it was 0.0811; in [19] it was 0.588; in assay [20], 1.67. In addition, the z-score in assay [4] is -0.648 (inactive); in [12] it was 0.618.
For `O=C1c2ccccc2[C@](Cc2ccccc2I)(C(=O)NCCN2CCOCC2)[C@H](c2ccc(CO)cc2)N1Cc1ccccc1C(F)(F)F`, the composite z-score is 0.655 in assay [1]; -0.0516 in assay [2]; 0.358 in [3]; 0.275 in assay [5]; 0.484 in assay [6]; -0.288 in assay [7]. The composite z-score in [8] is 0.276; in assay [9], -0.419; in [10], 0.734; in assay [11] it was 1.4; in [13] it was -0.325; in [14], 0.799. Besides, the composite z-score in assay [15] is 0.492; in [16], -0.0721; in assay [17], -0.221; in [18], -0.43; in [19] it was 0.598; in [20], 0.787. Besides, the z-score in assay [4] was -0.0322 (inactive); in [12], -2.44.
With `CCOC(=O)C1=CC[C@@H](c2ccccc2)N(S(=O)(=O)c2ccc(C)cc2)[C@@H]1C#N`, the composite z-score is 0.921 in assay [1]; 0.386 in [2]; 0.868 in [3]; 0.562 in [5]; -0.199 in [6]; -0.181 in assay [7]. Besides, the composite z-score in assay [8] was 0.364; in assay [9] it was -0.542; in [10], 0.767; in assay [11] it was 1.32; in [13], 0.0775; in assay [14] it was 1.2. The composite z-score in assay [15] turned out to be 0.325; in assay [16], 0.0438; in [17], 0.14; in assay [18] it was 0.404; in assay [19], 0.349; in assay [20], 0.786. Further, the results for the z-score in [4] and in assay [12] were 0.694 (inactive) and -1.72, respectively.
In the case of `Cc1ccc(S[C@]2(C(=O)NCc3ccccc3)CC(=O)N(Cc3ccccc3C(F)(F)F)[C@@H]2c2ccc(CO)cc2I)cc1`, the composite z-score in assay [1] was 1.62; in [2], 0.211; in assay [3], 0.831; in [5], -0.557; in [6], -0.498; in [7], -1.3. Also, the composite z-score in assay [8] is -0.793; in assay [9] it was -0.749; in assay [10], 1.07; in assay [11], -0.565; in assay [13], -0.916; in assay [14], -0.348. Also, the composite z-score in assay [15] is 0.549; in assay [16], -0.124; in assay [17], -0.334; in [18], 0.389; in assay [19], 0.662; in [20] it was -0.593. For the same molecule, the z-score was -0.494 (inactive) in assay [4] and -1.64 in assay [12].
In the case of `COCCOC(=O)N1C(=O)[C@@]2(c3cc(C#CCCO)ccc31)[C@H](C(=O)N1CCN(c3ncccn3)CC1)[C@H]1C(=O)O[C@H](c3ccccc3)[C@H](c3ccccc3)N1[C@@H]2c1ccc(OCCO)cc1`, the composite z-score in [1] is 1.24; in assay [2] it was -0.019; in assay [3], 0.349; in assay [5], 1.22; in assay [6], 0.823; in [7] it was 0.592. Further, the composite z-score in assay [8] came out at 1.38; in [9] it was 0.514; in assay [10], 0.356; in [11], 1.46; in [13] it was 0.6; in assay [14], 1.26. Moreover, the composite z-score in assay [15] came to 0.0318; in [16] it was 0.0633; in assay [17] it was 0.0469; in assay [18], 0.234; in assay [19] it was 0.867; in assay [20] it was 1.95. The z-score in [4] is -1.1 (inactive); in assay [12], -1.21.
Consider `OCCCc1cc[n+](Cc2cc3c(cc2Br)OCO3)cc1`, for which the composite z-score in assay [1] is -0.837; in assay [2], -0.0013; in assay [3] it was 0.706; in assay [5], -0.741; in assay [6] it was -1.84; in assay [7], -1.15. The composite z-score in assay [8] is -0.725; in [9], -0.625; in assay [10], 0.783; in assay [11], -0.945; in assay [13], -1.12; in assay [14], -1.81. Besides, the composite z-score was 0.172 in assay [15]; -0.147 in [16]; -0.207 in assay [17]; -0.172 in [18]; -0.81 in [19]; -2.04 in assay [20]. Also, the z-score is 0.341 (inactive) in [4] and 1.05 in assay [12].
